Test results taken from PubChem BioAssay (NCATS).
Records with an inconclusive call do not appear. The source made the active and inactive calls. Unless noted, the call rests on the fitted dose curve; in most records, active means well fitted curve in the direction sought with a large enough effect; inconclusive means small, poorly fitted or top-dose-only effect, or another doubt; inactive means no such curve, though single readings can be large; an effect the other way counts as inactive or inconclusive.

What was measured:
[1] = molecular target: ATP-dependent 6-phosphofructokinase (Trypanosoma brucei brucei) (UniProt O15648); assay: qHTS Assay to Find Inhibitors of T. brucei phosphofructokinase: hit validation (AID 492961);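 further: luminescence reports ADP formed as PFK phosphorylates fructose-6-phosphate with ATP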
Sequence of ATP-dependent 6-phosphofructokinase (Trypanosoma brucei brucei) (O15648 whole entry, looked up): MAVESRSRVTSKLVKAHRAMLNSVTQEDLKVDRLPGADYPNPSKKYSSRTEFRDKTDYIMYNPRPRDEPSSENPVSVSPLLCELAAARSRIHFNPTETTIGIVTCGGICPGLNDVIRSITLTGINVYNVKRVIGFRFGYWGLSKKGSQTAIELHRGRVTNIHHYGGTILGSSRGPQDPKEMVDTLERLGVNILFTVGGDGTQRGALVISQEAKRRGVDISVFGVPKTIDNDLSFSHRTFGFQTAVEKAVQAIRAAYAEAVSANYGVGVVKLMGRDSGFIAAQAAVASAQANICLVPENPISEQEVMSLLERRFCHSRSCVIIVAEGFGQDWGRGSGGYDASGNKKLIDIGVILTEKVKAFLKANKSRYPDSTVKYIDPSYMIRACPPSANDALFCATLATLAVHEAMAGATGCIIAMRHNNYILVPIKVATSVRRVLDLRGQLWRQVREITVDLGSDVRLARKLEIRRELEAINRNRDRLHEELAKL
How it was run: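 Measures ADP output of PFK (1.25 nM) at 0.1 mM ATP, 0.5 mM F6P, pH 8.0 TEA buffer with 5 mM MgCl2. No-enzyme wells define full inhibition; uninhibited enzyme wells define zero.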

[2] = molecular target: Ubiquitin carboxyl-terminal hydrolase 1 (Homo sapiens) (UniProt O94782); assay: Inhibitors of USP1/UAF1: Pilot qHTS (AID 504865);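 further: rhodamine fluorescence freed from ubiquitin-rhodamine substrate followed over time; top concentration of the series differs between compounds; nearly all actives have a fitted effect of over 35% in size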
Sequence of Ubiquitin carboxyl-terminal hydrolase 1 (Homo sapiens) (O94782 whole entry, looked up): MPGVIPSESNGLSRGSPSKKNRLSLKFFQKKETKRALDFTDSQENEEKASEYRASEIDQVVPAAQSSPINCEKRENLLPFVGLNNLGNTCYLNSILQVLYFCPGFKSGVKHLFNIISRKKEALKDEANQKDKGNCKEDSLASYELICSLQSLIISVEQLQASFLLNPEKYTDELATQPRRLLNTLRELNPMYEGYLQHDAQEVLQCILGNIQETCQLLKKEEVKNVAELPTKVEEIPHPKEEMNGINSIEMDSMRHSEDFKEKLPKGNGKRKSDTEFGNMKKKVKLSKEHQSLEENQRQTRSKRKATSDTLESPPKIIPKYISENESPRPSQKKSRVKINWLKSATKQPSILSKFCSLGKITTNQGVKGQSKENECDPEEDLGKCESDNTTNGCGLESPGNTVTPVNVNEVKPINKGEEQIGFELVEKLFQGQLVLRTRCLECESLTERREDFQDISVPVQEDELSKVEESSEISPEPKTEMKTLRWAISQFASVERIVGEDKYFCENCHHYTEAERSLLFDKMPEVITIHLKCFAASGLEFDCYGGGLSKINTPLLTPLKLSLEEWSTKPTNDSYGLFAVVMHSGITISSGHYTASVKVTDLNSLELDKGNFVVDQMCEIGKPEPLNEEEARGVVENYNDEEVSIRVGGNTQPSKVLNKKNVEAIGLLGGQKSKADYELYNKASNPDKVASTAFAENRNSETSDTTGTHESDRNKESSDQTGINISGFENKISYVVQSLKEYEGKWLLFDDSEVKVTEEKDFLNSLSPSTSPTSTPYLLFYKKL
How it was run: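 USP1/UAF1 complex at 1 nM preincubated 15 min at room temperature with compound, then Ub-Rho substrate added at 150 nM final. Fluorescence (480/540 nm) read kinetically in 50 mM HEPES pH 7.8, 0.5 mM EDTA, 1 mM TCEP, 0.1 mg/ml BSA, 0.01% Tween-20.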

[3] = molecular target: Luciferin 4-monooxygenase (Photinus pyralis) (UniProt P08659); assay: Biochemical firefly luciferase enzyme assay for NPC (AID 624030);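 further: purified P. pyralis luciferase at 10 nM with luciferin and ATP substrate; nearly all actives have a fitted effect of over 70% in size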
Sequence of Luciferin 4-monooxygenase (Photinus pyralis) (P08659 whole entry, looked up): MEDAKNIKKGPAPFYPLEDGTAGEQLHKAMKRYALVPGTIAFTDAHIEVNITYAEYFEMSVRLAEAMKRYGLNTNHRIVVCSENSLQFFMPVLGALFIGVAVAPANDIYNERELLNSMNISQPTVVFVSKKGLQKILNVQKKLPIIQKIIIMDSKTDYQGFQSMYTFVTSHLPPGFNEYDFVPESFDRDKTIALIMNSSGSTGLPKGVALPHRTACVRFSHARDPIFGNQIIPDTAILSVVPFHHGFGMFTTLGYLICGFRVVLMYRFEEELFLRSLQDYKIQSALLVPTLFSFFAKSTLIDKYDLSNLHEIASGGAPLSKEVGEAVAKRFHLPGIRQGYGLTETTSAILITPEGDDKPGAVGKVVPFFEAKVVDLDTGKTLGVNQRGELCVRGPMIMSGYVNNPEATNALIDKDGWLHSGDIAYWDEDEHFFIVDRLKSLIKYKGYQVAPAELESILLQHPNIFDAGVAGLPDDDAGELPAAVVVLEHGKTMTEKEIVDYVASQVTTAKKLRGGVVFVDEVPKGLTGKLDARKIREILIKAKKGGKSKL
How it was run: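 Direct inhibition of firefly luciferase enzyme (10 nM final, 50 mM Tris Acetate) assessed by luminescence within 5 minutes. Percent activity scaled between DMSO and PTC124 positive control, with concentration-effect curves classified by fit quality and response.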

[4] = S16 Schwann cell viability assay (CellTiter-Glo assay) (AID 624031);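 further: native untransfected S16 rat Schwann cells; nearly all actives have a fitted effect of over 70% in size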
How it was run: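 Counter-screen for cytotoxicity: parental S16 rat Schwann cells lacking the PMP22 reporters, treated 24 h with compound, viability from cellular ATP by CellTiter-Glo luminescence, normalized to DMSO (0%) and no-cell wells.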

[5] = S16 Schwann cell PMP22 intronic element beta-lactamase assay (AID 624044; calls by dose curve; further: nearly all actives have a fitted effect of over 15% in size); conditions: S16 rat Schwann cells, PMP22 element beta-lactamase FRET, 24 h; ratio activity, negative = inhibition: at 38.3 µM (top of the series) unless noted
How it was run: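 Rat S16 Schwann cells with beta-Lac driven by a PMP22 intronic element, compound-treated 24 h at 37 °C. LiveBLAzer FRET B/G read: 460 nm normalized to potassium clavulanate vs DMSO; 535 nm FRET as viability; concentration-effect curves classified.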

[6] = molecular target: Cytochrome P450 2D6 (Homo sapiens) (UniProt P10635); assay: Cytochrome P450 family 2 subfamily D member 6 (CYP2D6) small molecule antagonists: luciferase biochemical (cell-free) qHTS assay (AID 1645840; active means well fitted curve in the direction sought with a large enough effect in the repeat runs; an effect the other way counts as inactive or inconclusive; further: nearly all actives have a fitted effect of over 55% in size)
Sequence of Cytochrome P450 2D6 (Homo sapiens) (P10635 whole entry, looked up): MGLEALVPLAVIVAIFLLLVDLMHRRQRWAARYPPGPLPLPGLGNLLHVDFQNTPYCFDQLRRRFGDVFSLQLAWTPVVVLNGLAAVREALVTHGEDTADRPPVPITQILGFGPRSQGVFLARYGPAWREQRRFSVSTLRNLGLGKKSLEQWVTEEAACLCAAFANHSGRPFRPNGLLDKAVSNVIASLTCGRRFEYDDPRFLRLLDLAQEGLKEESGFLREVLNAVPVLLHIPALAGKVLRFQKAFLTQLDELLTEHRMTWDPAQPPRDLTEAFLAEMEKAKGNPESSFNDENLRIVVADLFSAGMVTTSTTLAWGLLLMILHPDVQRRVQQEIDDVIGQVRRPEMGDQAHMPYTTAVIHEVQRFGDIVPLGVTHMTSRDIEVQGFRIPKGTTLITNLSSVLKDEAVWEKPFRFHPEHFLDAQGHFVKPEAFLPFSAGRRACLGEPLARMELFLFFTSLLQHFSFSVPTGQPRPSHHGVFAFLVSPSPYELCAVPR
How it was run: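 P450-Glo luminescent screen: recombinant CYP2D6 enzyme–proluciferin substrate mix preincubated with compound 10 min at room temperature, then NADPH regeneration added for 1 h at room temperature. Detection reagent added for 20 min; luciferin light read as relative luminescence units.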

[7] = molecular target: Cytochrome P450 3A4 (Homo sapiens) (UniProt P08684); assay: Cytochrome P450 family 3 subfamily A member 4 (CYP3A4) small molecule antagonists: luciferase qHTS assay (AID 1645841; active means well fitted curve in the direction sought with a large enough effect in the repeat runs; an effect the other way counts as inactive or inconclusive; further: nearly all actives have a fitted effect of over 45% in size)
Sequence of Cytochrome P450 3A4 (Homo sapiens) (P08684 whole entry, looked up): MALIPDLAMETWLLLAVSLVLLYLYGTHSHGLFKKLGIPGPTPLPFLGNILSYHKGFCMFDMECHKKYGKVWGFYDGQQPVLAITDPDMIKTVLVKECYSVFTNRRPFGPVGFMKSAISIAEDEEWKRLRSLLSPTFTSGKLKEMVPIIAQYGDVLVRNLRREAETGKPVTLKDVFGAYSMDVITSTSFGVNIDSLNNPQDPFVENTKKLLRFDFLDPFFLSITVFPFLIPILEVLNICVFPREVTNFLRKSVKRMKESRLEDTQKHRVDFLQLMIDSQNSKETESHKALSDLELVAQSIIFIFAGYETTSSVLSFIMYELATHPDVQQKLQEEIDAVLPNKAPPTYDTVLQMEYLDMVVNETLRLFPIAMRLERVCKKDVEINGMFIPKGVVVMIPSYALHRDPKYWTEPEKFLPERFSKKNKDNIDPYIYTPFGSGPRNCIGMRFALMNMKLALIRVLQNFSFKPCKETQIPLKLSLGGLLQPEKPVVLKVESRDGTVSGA
How it was run: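 Luminescent CYP3A4 activity readout: compounds plus enzyme-substrate mix 10 min at room temperature, reaction started with NADPH regenerating system for 1 h, stopped with detection reagent, read after 20 min. Ketoconazole served as control.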

[8] = qHTS profiling for inhibitors of Plasmodium falciparum proliferation (AID 504749); further: nearly all actives have a fitted effect of over 60% in size; further: potency means the concentration at half of the fitted maximal effect; conditions: P. falciparum in erythrocytes, SYBR Green DNA, 72 h
How it was run: (§1)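 Three-day growth assay of blood-stage parasites in erythrocytes (0.3% parasitemia, 2.5% hematocrit) at 37 C, 5% CO2, quantified by SYBR Green DNA staining after overnight detergent lysis.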

3D7 = assay: as above; conditions: P. falciparum in erythrocytes, SYBR Green DNA, 72 h; series mostly up to 28.7 µM
How it was run: as §1

7G8 = assay: as above; conditions: P. falciparum in erythrocytes, SYBR Green DNA, 72 h; series mostly up to 12.8 µM
How it was run: as §1

AA1029 = assay: as above; conditions: P. falciparum in erythrocytes, SYBR Green DNA, 72 h; series mostly up to 28.7 µM
How it was run: as §1

AS120 = assay: as above; conditions: P. falciparum in erythrocytes, SYBR Green DNA, 72 h; series mostly up to 28.7 µM
How it was run: as §1

ATS189 = assay: as above; conditions: P. falciparum in erythrocytes, SYBR Green DNA, 72 h; series mostly up to 28.7 µM
How it was run: as §1

ATS95 = assay: as above; conditions: P. falciparum in erythrocytes, SYBR Green DNA, 72 h; series mostly up to 28.7 µM
How it was run: as §1

C2A = assay: as above; conditions: P. falciparum in erythrocytes, SYBR Green DNA, 72 h; series mostly up to 28.7 µM
How it was run: as §1

CP191 = assay: as above; conditions: P. falciparum in erythrocytes, SYBR Green DNA, 72 h; series mostly up to 28.7 µM
How it was run: as §1

CP192 = assay: as above; conditions: P. falciparum in erythrocytes, SYBR Green DNA, 72 h; series mostly up to 28.7 µM
How it was run: as §1

CP194 = assay: as above; conditions: P. falciparum in erythrocytes, SYBR Green DNA, 72 h; series mostly up to 28.7 µM
How it was run: as §1

CP201 = assay: as above; conditions: P. falciparum in erythrocytes, SYBR Green DNA, 72 h; series mostly up to 28.7 µM
How it was run: as §1

CP203 = assay: as above; conditions: P. falciparum in erythrocytes, SYBR Green DNA, 72 h; series mostly up to 28.7 µM
How it was run: as §1

CP211 = assay: as above; conditions: P. falciparum in erythrocytes, SYBR Green DNA, 72 h; series mostly up to 28.7 µM
How it was run: as §1

CP215 = assay: as above; conditions: P. falciparum in erythrocytes, SYBR Green DNA, 72 h; series mostly up to 28.7 µM
How it was run: as §1

CP217 = assay: as above; conditions: P. falciparum in erythrocytes, SYBR Green DNA, 72 h; series mostly up to 28.7 µM
How it was run: as §1

CP237 = assay: as above; conditions: P. falciparum in erythrocytes, SYBR Green DNA, 72 h; series mostly up to 28.7 µM
How it was run: as §1

CP238 = assay: as above; conditions: P. falciparum in erythrocytes, SYBR Green DNA, 72 h; series mostly up to 28.7 µM
How it was run: as §1

CP247 = assay: as above; conditions: P. falciparum in erythrocytes, SYBR Green DNA, 72 h; series mostly up to 28.7 µM
How it was run: as §1

CP250 = assay: as above; conditions: P. falciparum in erythrocytes, SYBR Green DNA, 72 h; series mostly up to 12.8 µM
How it was run: as §1

CP252 = assay: as above; conditions: P. falciparum in erythrocytes, SYBR Green DNA, 72 h; series mostly up to 12.8 µM
How it was run: as §1

CP256 = assay: as above; conditions: P. falciparum in erythrocytes, SYBR Green DNA, 72 h; series mostly up to 28.7 µM
How it was run: as §1

CP260 = assay: as above; conditions: P. falciparum in erythrocytes, SYBR Green DNA, 72 h; series mostly up to 28.7 µM
How it was run: as §1

CP262 = assay: as above; conditions: P. falciparum in erythrocytes, SYBR Green DNA, 72 h; series mostly up to 28.7 µM
How it was run: as §1

CP265 = assay: as above; conditions: P. falciparum in erythrocytes, SYBR Green DNA, 72 h; series mostly up to 12.8 µM
How it was run: as §1

CP268 = assay: as above; conditions: P. falciparum in erythrocytes, SYBR Green DNA, 72 h; series mostly up to 28.7 µM
How it was run: as §1

CP269 = assay: as above; conditions: P. falciparum in erythrocytes, SYBR Green DNA, 72 h; series mostly up to 28.7 µM
How it was run: as §1

CP286 = assay: as above; conditions: P. falciparum in erythrocytes, SYBR Green DNA, 72 h; series mostly up to 28.7 µM
How it was run: as §1

CP291 = assay: as above; conditions: P. falciparum in erythrocytes, SYBR Green DNA, 72 h; series mostly up to 28.7 µM
How it was run: as §1

CP297 = assay: as above; conditions: P. falciparum in erythrocytes, SYBR Green DNA, 72 h; series mostly up to 28.7 µM
How it was run: as §1

CP305 = assay: as above; conditions: P. falciparum in erythrocytes, SYBR Green DNA, 72 h; series mostly up to 28.7 µM
How it was run: as §1

CP315 = assay: as above; conditions: P. falciparum in erythrocytes, SYBR Green DNA, 72 h; series mostly up to 28.7 µM
How it was run: as §1

CP325 = assay: as above; conditions: P. falciparum in erythrocytes, SYBR Green DNA, 72 h; series mostly up to 28.7 µM
How it was run: as §1

CP329 = assay: as above; conditions: P. falciparum in erythrocytes, SYBR Green DNA, 72 h; series mostly up to 28.7 µM
How it was run: as §1

CP335 = assay: as above; conditions: P. falciparum in erythrocytes, SYBR Green DNA, 72 h; series mostly up to 12.8 µM
How it was run: as §1

DIV14 = assay: as above; conditions: P. falciparum in erythrocytes, SYBR Green DNA, 72 h; series mostly up to 28.7 µM
How it was run: as §1

DIV30 = assay: as above; conditions: P. falciparum in erythrocytes, SYBR Green DNA, 72 h; series mostly up to 28.7 µM
How it was run: as §1

Dd2 = assay: as above; conditions: P. falciparum in erythrocytes, SYBR Green DNA, 72 h; series mostly up to 28.7 µM
How it was run: as §1

ECU = assay: as above; conditions: P. falciparum in erythrocytes, SYBR Green DNA, 72 h; series mostly up to 28.7 µM
How it was run: as §1

FAB9 = assay: as above; conditions: P. falciparum in erythrocytes, SYBR Green DNA, 72 h; series mostly up to 28.7 µM
How it was run: as §1

GB4 = assay: as above; conditions: P. falciparum in erythrocytes, SYBR Green DNA, 72 h; series mostly up to 28.7 µM
How it was run: as §1

HB3 = assay: as above; conditions: P. falciparum in erythrocytes, SYBR Green DNA, 72 h; series mostly up to 28.7 µM
How it was run: as §1

ICS = assay: as above; conditions: P. falciparum in erythrocytes, SYBR Green DNA, 72 h; series mostly up to 28.7 µM
How it was run: as §1

JCK = assay: as above; conditions: P. falciparum in erythrocytes, SYBR Green DNA, 72 h; series mostly up to 28.7 µM
How it was run: as §1

N140 = assay: as above; conditions: P. falciparum in erythrocytes, SYBR Green DNA, 72 h; series mostly up to 28.7 µM
How it was run: as §1

P93_24 = assay: as above; conditions: P. falciparum in erythrocytes, SYBR Green DNA, 72 h; series mostly up to 28.7 µM
How it was run: as §1

P94_40 = assay: as above; conditions: P. falciparum in erythrocytes, SYBR Green DNA, 72 h; series mostly up to 28.7 µM
How it was run: as §1

PAD = assay: as above; conditions: P. falciparum in erythrocytes, SYBR Green DNA, 72 h; series mostly up to 28.7 µM
How it was run: as §1

PC26 = assay: as above; conditions: P. falciparum in erythrocytes, SYBR Green DNA, 72 h; series mostly up to 28.7 µM
How it was run: as §1

TAB109 = assay: as above; conditions: P. falciparum in erythrocytes, SYBR Green DNA, 72 h; series mostly up to 12.8 µM
How it was run: as §1

TAB113 = assay: as above; conditions: P. falciparum in erythrocytes, SYBR Green DNA, 72 h; series mostly up to 28.7 µM
How it was run: as §1

TAB165 = assay: as above; conditions: P. falciparum in erythrocytes, SYBR Green DNA, 72 h; series mostly up to 28.7 µM
How it was run: as §1

W2 = assay: as above; conditions: P. falciparum in erythrocytes, SYBR Green DNA, 72 h; series mostly up to 12.8 µM
How it was run: as §1

Measured: Potency

O=[As]O[As]=O (stereo unspecified)
inactive: [1] | [2] | [3] | [4] | [5] | [6] | [7] | CP262
active: [8]; parasite line A 8.91 µM | [8]; parasite line B 8.91 µM | 3D7 11.2 µM | 7G8 3.98 µM | AA1029 11.2 µM | AS120 11.2 µM | ATS189 8.91 µM | ATS95 10 µM | C2A 12.6 µM | CP191 11.2 µM | CP192 9.53 µM | CP194 13.5 µM | CP201 13.5 µM | CP203 10.7 µM | CP211 12 µM | CP215 13.5 µM | CP217 7.94 µM | CP237 11.2 µM | CP238 8.91 µM | CP247 7.94 µM | CP250 7.94 µM | CP252 12.6 µM | CP256 8.91 µM | CP260 6.31 µM | CP265 12.6 µM | CP268 15.1 µM | CP269 6.01 µM | CP286 8.91 µM | CP291 6.75 µM | CP297 9.53 µM | CP305 8.49 µM | CP315 13.5 µM | CP325 6.75 µM | CP329 15.1 µM | CP335 7.57 µM | DIV14 6.01 µM | DIV30 8.49 µM | Dd2 7.94 µM | ECU 8.91 µM | FAB9 11.2 µM | GB4 8.49 µM | HB3 11.2 µM | ICS 7.08 µM | JCK 11.2 µM | N140 7.94 µM | P93_24 5.01 µM | P94_40 7.08 µM | PAD 8.91 µM | PC26 15.1 µM | TAB109 7.08 µM | TAB113 7.94 µM | TAB165 6.31 µM | W2 4.26 µM
